Measured values taken from the supplement of paper PMC12669032.

The molecules below were run on Roseburia intestinalis (assay: growth AUC relative to DMSO control (median of replicates) (fraction); higher = more growth (less inhibition), active = hit call of the paper). Settings: 20 µM; 24 h;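 active = AUC reduced over 20% with Padj below 0.05 in at least 2 of 3 replicates; inactive = otherwise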.
Summary of the method: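 For each compound at 20 µM (1% DMSO), gut bacterial monocultures seeded at OD600 0.05 grew anaerobically in mGAM at 37 °C in round-bottom 96-well plates. Hourly OD600 readings over 24 h gave growth curves whose minimum OD was set to 0. Area under these curves was normalised to the plate median of solvent-only wells, or to row and column medians on the industrial chemical plate. Values are medians of three biological replicates grown on separate days.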

SMILES	growth AUC
Oc1ccc(-c2ccccc2)cc1	0.947 (inactive)
CCOP(=S)(OCC)Oc1ccc(=O)n(-c2ccccc2)n1	0.988 (inactive)
Nc1nc(N)nc(NC2CC2)n1	0.97 (inactive)
Nc1cccc(Cl)c1Cl	1.02 (inactive)
O=C(Nc1ccc(F)cc1F)c1cccnc1Oc1cccc(C(F)(F)F)c1	0.933 (inactive)
Nc1c([N+](=O)[O-])ccc(Oc2ccccc2)c1Cl	0.988 (inactive)
Cc1ccc(N=CN(C)C=Nc2ccc(C)cc2C)c(C)c1	0.983 (inactive)
CCC(C)[C@H]1O[C@]2(C=C[C@@H]1C)C[C@@H]1C[C@@H](C/C=C(\C)[C@@H](O[C@H]3C[C@H](OC)[C@@H](O[C@H]4C[C@H](OC)[C@@H](O)[C@H](C)O4)[C@H](C)O3)[C@@H](C)/C=C/C=C3\CO[C@@H]4[C@H](O)C(C)=C[C@@H](C(=O)O1)[C@]34O)O2.CO[C@H]1C[C@H](O[C@H]2[C@H](C)O[C@@H](O[C@@H]3/C(C)=C/C[C@@H]4C[C@@H](C[C@]5(C=C[C@H](C)[C@@H](C(C)C)O5)O4)OC(=O)[C@@H]4C=C(C)[C@@H](O)[C@H]5OC/C(=C\C=C\[C@@H]3C)[C@]54O)C[C@@H]2OC)O[C@@H](C)[C@@H]1O (stereo partly drawn)	0.571 (active)
CN(C)C(CSS(=O)(=O)[O-])CSS(=O)(=O)O.[Na+]	1.06 (inactive)
Cc1[nH]c(=O)n(C(C)(C)C)c(=O)c1Cl	0.986 (inactive)
CCOP(=S)(OCC)Oc1cc(C)nc(C(C)C)n1	0.984 (inactive)
CCNC(=O)NC(=O)/C(C#N)=N/OC	1.16 (inactive)
CCOc1ccc(C(C)(C)COCc2cccc(Oc3ccccc3)c2)cc1	0.975 (inactive)
Nc1nc(N)nc(N)n1	1.09 (inactive)
COc1ccc(-c2ccccc2)cc1NNC(=O)OC(C)C	1.03 (inactive)
CCCCC(CC)COC(=O)c1ccccc1C(=O)OCC(CC)CCCC (stereo not drawn)	0.971 (inactive)
CCCCNC(=O)n1c(NC(=O)OC)nc2ccccc21	0.985 (inactive)
COc1cc(OC)n2nc(S(=O)(=O)Nc3c(Cl)ccc(C)c3Cl)nc2n1	0.999 (inactive)
CCCCC(C#N)(Cn1cncn1)c1ccc(Cl)cc1 (stereo not drawn)	0.94 (inactive)
CN=C=S	0.997 (inactive)
CC1=C(C(=O)Nc2ccccc2)SCCO1	1.08 (inactive)
CCOCn1c(-c2ccc(Cl)cc2)c(C#N)c(Br)c1C(F)(F)F	0.983 (inactive)
CCOCCN(C(=O)CCl)C(=C(C)C)c1ccccc1	1.03 (inactive)
